Over roughly 18,000 sequences, “TetR repression strength (sort-seq, GFP reporter)” has its median near 0.23; the highest 2% begin near 0.68. What follows is part of a selection rich in the highest values, with near analogues and random picks from the rest.

This assay deals with TetR (class B, Tn10) (UniProt P04483). Put plainly: TetR repression strength (sort-seq, GFP reporter) (relative to tetO2 = 1); higher = stronger repression. The settings on record: E. coli. Put shortly: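 E. coli SIG10-MAX carried a low-copy plasmid library with eight randomized operator positions between a constitutive promoter and sfGFP, with TetR constitutively expressed. Cells grew 5 h at 37 °C in LB with 50 µg/mL chloramphenicol, then 10^6 cells were FACS-sorted into 13 fluorescence bins, each Illumina-sequenced. Repression strength is the top bin index plus one minus the read-weighted mean bin, divided by the wild-type operator value. Three independent transformations; variants with ≥30 reads in all replicates and CV ≤0.5 were averaged.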
Sequence of TetR (class B, Tn10) (P04483 whole entry): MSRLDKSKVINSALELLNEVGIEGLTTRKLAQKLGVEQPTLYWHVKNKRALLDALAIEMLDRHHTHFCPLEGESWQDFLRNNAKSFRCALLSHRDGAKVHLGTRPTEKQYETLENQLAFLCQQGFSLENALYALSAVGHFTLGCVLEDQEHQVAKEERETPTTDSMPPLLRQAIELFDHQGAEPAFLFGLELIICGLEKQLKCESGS
The sequence TCCCTATCAGTACGTGAGA had a TetR repression strength of 0.349.
In the case of TCCCGATGAGTATGTGAGA it was 0.366; in that of TCCCTTTCAGTGAGAGAGA, 0.566.
Next, TCCCGAGGAGTAAGTGAGA: 0.204.
Next, TCCCCTCAAGTCGAGGAGA: 0.125; TCCCTATCAGTCAAAGAGA: 0.636.
In turn, TCCCTCTCAGTCAGAGAGA had a TetR repression strength of 0.423.
Consider TCCCTTTCAGTTAAGGAGA, for which the TetR repression strength stood at 0.196.
In the case of TCCCCAGTAGTCTGAGAGA it was 0.0196; in that of TCCCTATCAGTGCCTGAGA, 0.467.
Next, TCCCGGTCAGTCTTTGAGA: 0.165; TCCCCAGCAGTGATTGAGA: 1.1.
Next, TCCCGGGTAGTTCGGGAGA: 0.723; TCCCTTGGAGTTGAGGAGA: 0.465; TCCCTTTGAGTGAATGAGA: 0.472.
Regarding TCCCTATCAGTTCTTGAGA, the TetR repression strength was determined as 0.539.
In the case of TCCCGCGTAGTAGGAGAGA it was 0.691.
In turn, TCCCGTCGAGTGAGAGAGA showed a TetR repression strength of 0.396.
TCCCTACCAGTGATAGAGA showed a TetR repression strength of 0.94.
Next, TCCCGTCGAGTGAACGAGA: 0.242.
Next, TCCCTTGTAGTCATGGAGA: 0.687; TCCCACGGAGTCACCGAGA: 0.205; TCCCAGCGAGTGAGCGAGA: 0.153.
In turn, TCCCTTAAAGTGAAGGAGA displayed a TetR repression strength of 0.097.
Next, TCCCTTAAAGTACACGAGA: 0.377; TCCCGAGGAGTTGGCGAGA: 0.14.
In the case of TCCCCTTCAGTACGAGAGA it was 0.251; in that of TCCCGTGAAGTGAGCGAGA, 0.888; in that of TCCCGGACAGTGCCAGAGA, 0.402.
Next, TCCCTGTCAGTAATCGAGA: 0.535; TCCCGTAAAGTGGTGGAGA: 0.228.
The sequence TCCCGTGCAGTAACAGAGA had a TetR repression strength of 0.
In the case of TCCCGTTCAGTGCTTGAGA, the TetR repression strength amounted to 0.367.
Consider TCCCATATAGTGTACGAGA, for which the TetR repression strength turned out to be 0.0769.
Consider TCCCAGAGAGTGGAAGAGA, for which the TetR repression strength came to 0.148.
Turning to TCCCGATTAGTAAGGGAGA, the TetR repression strength was determined as 0.207.
Turning to TCCCTAGTAGTGTGGGAGA, the TetR repression strength was 0.216.
TCCCTTCAAGTTCTGGAGA returned a TetR repression strength of 1.03.
TCCCGCTCAGTTGTAGAGA returned a TetR repression strength of 0.421.
Next, TCCCGGTAAGTAGCTGAGA: 0.208.
Next, TCCCGGGAAGTATTCGAGA: 0.391; TCCCGGGAAGTTACGGAGA: 0.707.
In the case of TCCCGGGTAGTTAATGAGA it was 1; in that of TCCCTATCAGTTCGTGAGA, 0.423.
Sequence TCCCGAATAGTCGACGAGA gave a TetR repression strength of 0.165.
TCCCACACAGTCGGAGAGA registered a TetR repression strength of 0.333.
For the sequence TCCCCCACAGTAAGAGAGA, the TetR repression strength is 0.158.
In the case of TCCCGCGTAGTGGTTGAGA it was 0.826; in that of TCCCTGTCAGTGCCGGAGA, 1.03.
TCCCGAGTAGTGAGGGAGA yielded a TetR repression strength of 0.242.
TCCCCAAAAGTCTTGGAGA had a TetR repression strength of 0.681.
For TCCCTGTAAGTTGACGAGA, the TetR repression strength worked out at 0.1.
TCCCAGCGAGTACGTGAGA: the TetR repression strength is 0.134.
Sequence TCCCTAGTAGTTGGTGAGA had a TetR repression strength of 0.177.
For TCCCTATCAGTAACTGAGA, the TetR repression strength was 0.474.
Consider TCCCACTGAGTCAGAGAGA, for which the TetR repression strength was 0.279.
As to TCCCAATGAGTAGGGGAGA, the TetR repression strength stood at 0.0811.
TCCCCGTGAGTCTGAGAGA yielded a TetR repression strength of 0.215.
In the case of TCCCGCTGAGTGTCAGAGA it was 1.09; in that of TCCCGTTAAGTTCCTGAGA, 0.721.
TCCCACTCAGTTATAGAGA showed a TetR repression strength of 0.661.
Take TCCCTTATAGTGGGGGAGA: the TetR repression strength is 0.161.
Take TCCCGGTTAGTTAGCGAGA: the TetR repression strength stood at 0.363.
In the case of TCCCCTATAGTGGTAGAGA it was 0.84.
Turning to TCCCGCTGAGTTAGAGAGA, the TetR repression strength worked out at 0.0464.
For the sequence TCCCCTGTAGTCGTAGAGA, the TetR repression strength was found to be 0.344.
In the case of TCCCTTCAAGTCATTGAGA it was 0.0199; in that of TCCCTCTGAGTGCTCGAGA, 0.315.
With TCCCGATCAGTGATAGAGA, the TetR repression strength worked out at 0.778.
In turn, TCCCGGTCAGTCACCGAGA came in with a TetR repression strength of 0.669.
In the case of TCCCGGAAAGTCACAGAGA it was 0.108; in that of TCCCGGCAAGTTAGTGAGA, 0.0764; in that of TCCCTACTAGTCCTCGAGA, 1.12.
In the case of TCCCCAGTAGTTGGTGAGA it was 0.114; in that of TCCCTTTTAGTGAGAGAGA, 0.425.
Turning to TCCCTCGGAGTGCTTGAGA, the TetR repression strength turned out to be 0.224.
Sequence TCCCTCTCAGTTAGAGAGA returned a TetR repression strength of 0.726.
Next, TCCCGCGGAGTTTATGAGA: 0.184; TCCCTTATAGTATCAGAGA: 0.186.
Next, TCCCTCGGAGTGGGAGAGA: 0.217; TCCCCGACAGTTGCGGAGA: 0.0545; TCCCCATTAGTACGTGAGA: 0.214.
Next, TCCCATTCAGTCAATGAGA: 0.457; TCCCCCCGAGTGCTGGAGA: 0.344; TCCCCGTGAGTGCATGAGA: 0.122.
TCCCCATAAGTGATTGAGA registered a TetR repression strength of 0.42.
Sequence TCCCGCGGAGTTAGGGAGA gave a TetR repression strength of 0.207.
Regarding TCCCTTGCAGTTATAGAGA, the TetR repression strength came to 0.461.
Next, TCCCTCCCAGTCGCGGAGA: 0.291; TCCCCAAAAGTTTGTGAGA: 0.0341; TCCCTTGTAGTATGTGAGA: 0.133.
Next, TCCCTAGGAGTAGGAGAGA: 0.268; TCCCGAGTAGTGTGTGAGA: 0.28; TCCCTTGGAGTTAGGGAGA: 0.2.
Next, TCCCAGTCAGTAGGCGAGA: 0.16.
Regarding TCCCATTTAGTCGCGGAGA, the TetR repression strength was found to be 0.755.
In the case of TCCCTATCAGTTCCTGAGA it was 0.76; in that of TCCCTCCGAGTCATCGAGA, 0.264.
Next, TCCCGTGTAGTAAGTGAGA: 0.313; TCCCGCACAGTTATAGAGA: 0.275; TCCCTAATAGTGATAGAGA: 0.614.
In the case of TCCCTAAAAGTCTACGAGA it was 0.16.
For TCCCTATCAGTTTTCGAGA, the TetR repression strength amounted to 0.523.
TCCCGTCAAGTGCTTGAGA gave a TetR repression strength of 0.848.
In the case of TCCCCTCTAGTACGTGAGA it was 0.207.

The values above are taken from a collection of fitness landscapes (doi:10.1038/s41467-024-54723-y).
